Compound activity as filed in PubChem BioAssay.
A selection: hits, their analogues and other compounds. The true share with any hit is near 15%.
TDP1 cell CPT: DT40-hTDP1 cell growth loss with CPT; chicken DT40 Tdp1-/-;hTDP1 cells + 20 nM CPT, ATP luminescence, 48 h; Potency, µM (doses to about 46.2 µM), inactives show at the highest dose activity change, negative = growth inhibition, actives largely listed as inhibitors; actives 12% (n = 420,000); AID 686979; note: nearly all actives have a fitted effect of over 55% in size
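Cell growth measured by CellTiter-Glo luminescence after a minimum 48 h, 37 C compound exposure with 20 nM CPT in Tdp1-knockout DT40 cells stably expressing hTDP1, seeded 400/well; qHTS titration format.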
12-LOX inh: blocks human arachidonate 12S-lipoxygenase; AID 1671190; P18054; Potency, µM (doses to about 108 µM), inactives show at the top dose activity change, negative = inhibition, hits mostly inhibitors; purified 12hLO, xylenol orange hydroperoxide absorbance; actives 1.1% (n = 580,000)
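Purified human 12hLO (150 nM final) in 25 mM Hepes, 0.01% Triton X-100, pH 7.0 was preincubated 15 min at room temperature with compound. Then 40 uM arachidonic acid was added, 30 min. Hydroperoxide was read by Fe-XO absorbance ratio 573/405 nm.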
RORg inh: ROR gamma (mouse) transcription inhibition; Drosophila S2 Gal4-RORgamma UAS-luciferase reporter, 20 h; Potency, µM (highest dose often 53.6 µM), for the others: at the top dose activity change, negative = inhibition, actives largely listed as inhibitors; actives 5.4% (n = 310,000); AID 2551; note: nearly all actives have a fitted effect of over 60% in size
Target sequence (P51450 whole entry, looked up, the tested form may be a part): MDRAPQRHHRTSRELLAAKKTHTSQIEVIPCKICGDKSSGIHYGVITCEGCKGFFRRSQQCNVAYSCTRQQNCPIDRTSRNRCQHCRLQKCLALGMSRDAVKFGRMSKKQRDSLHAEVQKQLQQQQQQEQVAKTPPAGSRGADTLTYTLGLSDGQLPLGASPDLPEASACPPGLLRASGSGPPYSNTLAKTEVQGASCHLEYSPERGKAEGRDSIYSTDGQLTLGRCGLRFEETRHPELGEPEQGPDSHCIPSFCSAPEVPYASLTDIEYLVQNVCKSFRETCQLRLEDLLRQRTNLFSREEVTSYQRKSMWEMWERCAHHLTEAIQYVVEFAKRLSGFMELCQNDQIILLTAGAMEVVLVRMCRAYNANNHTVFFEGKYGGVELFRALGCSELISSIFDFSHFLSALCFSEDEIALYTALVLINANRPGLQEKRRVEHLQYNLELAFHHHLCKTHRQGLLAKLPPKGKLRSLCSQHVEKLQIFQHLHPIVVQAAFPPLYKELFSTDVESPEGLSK
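Compounds are pin-transferred onto Drosophila Schneider cells expressing a copper-inducible Gal4–ROR gamma transactivation domain fusion. After 1 hr, copper sulfate is added to 700 uM final; luciferase is read 20 hr later.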
DT40 TDP1 no CPT: qHTS for Inhibitors of human tyrosyl-DNA phosphodiesterase 1 (TDP1): qHTS in cells in absence of CPT. DT40 Tdp1-/- hTDP1 cells, no CPT, ATP luminescence, 48 h. actives 15% (n = 420,000). AID 686978, 2013. Potency, µM (series often up to 46.2 µM), without a hit: top-dose activity change, negative = growth inhibition, usual class: inhibitors; note: nearly all actives have a fitted effect of over 55% in size
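Chicken DT40 Tdp1-/- cells stably complemented with human TDP1 were seeded at 400 cells/well with DMSO in place of 20 nM camptothecin. After compound pinning, cells grew at least 48 hr at 37 °C; viability read by CellTiter-Glo luminescence.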
ELG1 repair inh: inhibitors of ELG1-dependent DNA repair in HEK293T cells | HEK293T ELG1-luciferase reporter, luminescence, 16 h; DNA damage induced by 5-fluorouridine | Potency, µM (doses to about 46.1 µM), for the others: at the top dose activity change, negative = inhibition, usual class: inhibitors | actives 2.3% (n = 330,000) | AID 504467; note: nearly all actives have a fitted effect of over 55% in size
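Overnight (16 hr) co-exposure of 2,000 cells/well to 5-fluorouridine and compound at 37 °C preceded detection. Luciferase was quantified via ONE-Glo luminescence; loss of signal denotes inhibition.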
Gal4-VP16 FLuc: inhibits Gal4-VP16 luciferase reporter, ROR gamma counter-screen | Drosophila S2 Gal4-VP16 UAS-luciferase, luminescence, 20 h | AID 2546 | actives 3.5% (n = 310,000) | Potency, µM (highest dose often 53.6 µM), without a hit: at the highest dose activity, negative = inhibition, most hits filed as inhibitors;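 note: Gal4-VP16 expression switched on by copper sulfate through the metallothionein promoter; nearly all actives have a fitted effect of over 50% in size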
* hit, by the source's call; ? = inconclusive; . = not tested or not shown; [ ] = remark or other dose. Calls come from the whole dose curve; as a rule, active = well fitted curve in the direction sought with a large enough effect; inconclusive = small, poorly fitted or top-dose-only effect, or another doubt; inactive = no such curve, though single readings can be large; an effect the other way counts as inactive or inconclusive. % is set by controls: 0 for no effect and ±100 for the full control effect; potency is the fitted concentration of half-maximal effect.

SMILES	TDP1 cell CPT	12-LOX inh	RORg inh	DT40 TDP1 no CPT	ELG1 repair inh	Gal4-VP16 FLuc
COCc1cn(C[C@H]2C[C@@H](NC(=O)c3cc(C)on3)[C@H](O)[C@@H]2O)nn1	.	78%[176 µM]	.	.	.	.
Cc1nn(-c2ccc(F)cc2)c(Cl)c1/C=C1\C(=O)Nc2ccccc21	6.5µM*	-15%	16%	8.2µM*	?	-21%
COc1cccc(C(=O)NCC2Cn3cccc3C(=O)N2CC(C)C)c1 (stereo not given)	.	33%	.	.	.	.
OC(c1ccc(F)c(F)c1)c1nc(-c2ccccc2)cs1 (stereo not given)	?	-14%	.	?	.	.
CC(C)(C)OC(=O)NCc1ccc(CNC(=O)c2[nH]cnc2C(=O)N[C@@H](Cc2ccccc2)C(=O)OC(C)(C)C)cc1	18µM*	3%	11µM*	21µM*	?	20µM*
COc1ccc2c(c1)c1nc3ccccc3nc1n2Cc1ccc(OC)c(OC)c1	?	-2%	?	?	?	?
O=C(c1ccc(Br)o1)N1CCN(c2ccccn2)CC1	-6%	5%	-13%	1%	0%	-1%
O/N=C(/c1ccccc1)c1ccc(O)cc1O	.	11%	.	.	.	.
COc1cc(OC)nc(Nc2nc(C(N)Cc3ccc(F)cc3)cs2)n1 (stereo not given)	21µM*	-7%	.	23µM*	.	.
COc1ccc(C(=O)N2CCC(n3nccc3NC(=O)CC(C)C)CC2)cc1OC	.	-2%	.	.	.	.
CCN(CC)c1ccc(S(=O)(=O)N2CCOCC2)cc1NC(=O)CN1CCN(Cc2ccccc2)CC1	16µM*	-9%	-28%	15µM*	-22%	2%
CC(C)Cc1ccc(-c2cnc(CCC(=O)NC3=NCCS3)o2)cc1	.	0%	.	.	.	.
Oc1ccc(/C=N/n2cc(-c3ccccc3)[nH]c2=S)cc1	?	16µM*	7.9µM*	?	15%	0%
Cc1nc2n(c(=O)c1C)CN(CCN1CCOCC1)CN2c1ccc(Oc2ccccc2)cc1	.	-2%	.	.	.	.
Cc1ccc(CNC(=O)c2cc3c(-c4ccc(Cl)cc4)nn(C)c3s2)o1	?	?	6%	?	16µM*	-7%
COc1ccc(C(=O)N2CC[C@@H]3CN(c4cnccn4)[C@@H]3C2)c(OC)n1	.	52%	.	.	.	.
O=C(Nc1ccc([C@@H](O)[C@H]2COCC(=O)N2Cc2ccccc2F)cc1)c1cccc(F)c1	.	25%	.	.	.	.
Cc1ccc(C(=O)Nc2cccc(-c3nnc4n3CCCC4)c2)c(C)c1	.	-28%	.	.	.	.
CN1CCC(NCc2nc3c(n2Cc2ccccc2)C(=O)N(CCOc2ccccc2)CCN3)CC1	.	75%	.	.	.	.
Cc1cc(C)c(NC(=O)Cn2c(=O)n(Cc3ccc(C(=O)NCc4ccc5c(c4)OCO5)cc3)c(=O)c3ccccc32)c(C)c1	6.5µM*	?	.	7.3µM*	.	.
Cc1cc(C)cc(N(CC(=O)Nc2cccc(C)n2)S(=O)(=O)c2c(C)noc2C)c1	21µM*	-28%	?	13µM*	-15%	-19%
Cc1ccc(C(=O)CN2/C(=C(\O)c3ccccc3)C(=O)c3ccccc3S2(=O)=O)c(C)c1	12µM*	.	13µM*	16µM*	-2%	?
CCC(c1nnnn1Cc1ccccc1)N(Cc1ccccc1)Cc1cc2cc(C)ccc2[nH]c1=O (stereo not given)	11µM*	.	.	?	.	.
Cc1ccc(NC(=O)c2nn(C34CC5CC(CC(C5)C3)C4)cc2[N+](=O)[O-])cc1	23µM*	6%	?	?	10%	?
Cc1nn(-c2ccc(C(C)C)cc2)c(C)c1[C@@H]1C=C[C@@H](NCc2cccc(C#N)c2)C1	.	-14%[176 µM]	.	.	.	.
SMILES	TDP1 cell CPT	12-LOX inh	RORg inh	DT40 TDP1 no CPT	ELG1 repair inh	Gal4-VP16 FLuc
CC(C)CN1C(=O)c2cccn2CC1C(=O)NCCN1CCCCC1 (stereo not given)	.	41%	.	.	.	.
CCOC(=O)c1c(-c2ccc(OC)cc2)nc2nonc2c1N	?	-8%	42%	2.6µM*	-8%	5%
NS(=O)(=O)c1ccc(CNc2ncnc3sccc23)cc1	?	0%	-3%	?	16%	3%
CCCCNC(=O)C12CC3CC(CC(C3)C1)C2	.	19%	.	.	.	.
O=C(NCc1ccc(F)cc1)C1CCc2nnc(-c3ccc(Cl)cc3Cl)n21 (stereo not given)	.	-2%[6.33 µM]	.	.	.	.
C=C(C)Cn1c(N2CCN(CC(N)=O)CC2)nc2c1c(=O)[nH]c(=O)n2C	.	0%	.	.	.	.
COc1ccc(CC(=O)Nc2ccc3nc(C)sc3c2)cc1OC	-6%	-9%	26%	-3%	-29%	-7%
COc1cccc(C2=NN(C(=O)C3CC3)C(O)(C(F)(F)F)C2)c1 (stereo not given)	?	1%	.	?	.	.
O=C(CC1C[C@H](C(=O)N2CCCCC2)[C@@]2(CCc3ccccc3)c3[nH]c4ccccc4c3CCN2C1=O)NCCc1ccccn1 (stereo not given in full)	23µM*	5%	.	16µM*	.	.
CCCCN(C)C(=O)C1CCN(CC(C)c2ccccc2)CC1 (stereo not given)	.	1µM*	.	.	.	.
COc1ncccc1C(=O)N1CCCC(C(=O)Nc2cccc(-c3ccc(F)cc3)c2)C1 (stereo not given)	21µM*	-6%	.	12µM*	.	.
O=C(Nc1ccc(-n2ccc(C(F)(F)F)n2)cc1)Nc1cccc(Cl)c1	.	0%	?	.	?	18µM*
CCC1CCc2sc(C(=O)N(C)CC(=O)Nc3ccc(OC)cc3)cc2C1 (stereo not given)	?	-25%	.	21µM*	-1%	.
COC(=O)c1ccc2c(=O)[nH]c(CN(C)CC(=O)Nc3cccc(F)c3)nc2c1	.	30%	.	.	.	.
CCCCC(=O)NC(c1cccc([N+](=O)[O-])c1)c1ccc2cccnc2c1O (stereo not given)	3.7µM*	?	.	2.9µM*	.	.
O=C(CN1C2CCCC1CC(NC(=O)c1ccco1)C2)Nc1ccccc1C(F)(F)F (stereo not given)	23µM*	0%	?	23µM*	?	-9%
